{
  "source": "PubChem BioAssay AID602323",
  "about": "(The Scripps Research Institute Molecular Screening Center, 2012)",
  "note": "Values without a mark were called inactive. Activity calls are given as the source filed them. The rule behind the calls is not given here.",
  "data": [
    {"test_system": "80kDa SH", "assay": "serine hydrolase inhibition in mouse brain membranes, late-stage follow-up, selectivity assay for DAGLb inhibitor project, biochemical, gel-based competitive ABPP, fluorescence, set 2 (AID 602323)", "conditions": "mouse brain membrane, at 1 µM, stronger effect = higher value", "values": [
      {"smiles": "O=C(N(CCc1ccccc1)Cc1ccco1)n1cc(-c2ccc(OC(F)(F)F)cc2)nn1", "inhibition": "80% (active)"},
      {"smiles": "O=C(N1CCCCC1Cc1ccccc1)n1cc(-c2cc(F)cc(F)c2)nn1", "note": "(centres undefined)", "inhibition": "80% (active)"},
      {"smiles": "O=C(c1ccc(-c2ccc(-c3cn(C(=O)N4CCCCC4Cc4ccccc4)nn3)cc2)cc1)N1CCCCC1", "note": "(centres undefined)", "inhibition": "40%"},
      {"smiles": "O=C(N1CCCCC1Cc1ccccc1)n1ncc(-c2ccc(OC(F)(F)F)cc2)n1", "note": "(centres undefined)", "inhibition": "50% (active)"},
      {"smiles": "O=C(N1CCCCC1Cc1ccccc1)n1cc(-c2ccc(-c3ccccc3Cl)cc2)nn1", "note": "(centres undefined)", "inhibition": "0%"},
      {"smiles": "O=C(N1CCCCC1Cc1ccccc1)n1ncc(C(O)(c2ccccc2)c2ccccc2)n1", "note": "(centres undefined)", "inhibition": "20%"},
      {"smiles": "O=C(N1CCCCC1Cc1ccccc1)n1cc(-c2ccccc2-c2ccccc2)nn1", "note": "(centres undefined)", "inhibition": "80% (active)"},
      {"smiles": "O=C(N1CCCCC1Cc1ccccc1)n1cc(-c2ccc(-c3ccoc3)cc2)nn1", "note": "(centres undefined)", "inhibition": "20%"},
      {"smiles": "O=C(c1ccc(-c2cn(C(=O)N3CCCCC3Cc3ccccc3)nn2)cc1)N1CCCCC1", "note": "(centres undefined)", "inhibition": "20%"},
      {"smiles": "O=C(N1CCCCC1Cc1ccccc1)n1cc(-c2ccc(-c3ccccc3CO)cc2)nn1", "note": "(centres undefined)", "inhibition": "5%"},
      {"smiles": "O=C(N1CCCCC1Cc1ccccc1)n1cc(-c2cccc(-c3ccccc3)c2)nn1", "note": "(centres undefined)", "inhibition": "0%"},
      {"smiles": "CC(C)(C)OC(=O)NCCCCCN(CCc1ccccc1)C(=O)n1cc(-c2ccc(OC(F)(F)F)cc2)nn1", "inhibition": "80% (active)"},
      {"smiles": "O=C(N1CCCCC1Cc1ccccc1)n1cc(-c2ccc(-c3ccccc3OC(F)(F)F)cc2)nn1", "note": "(centres undefined)", "inhibition": "10%"},
      {"smiles": "Cc1ccccc1-c1ccc(-c2cn(C(=O)N3CCCCC3Cc3ccccc3)nn2)cc1", "note": "(centres undefined)", "inhibition": "0%"},
      {"smiles": "O=C(N1CCCCC1Cc1ccccc1)n1cc(-c2ccc(OC(F)(F)F)cc2)nn1", "note": "(centres undefined)", "inhibition": "20%"},
      {"smiles": "COc1ccccc1-c1ccc(-c2cn(C(=O)N3CCCCC3Cc3ccccc3)nn2)cc1", "note": "(centres undefined)", "inhibition": "0%"},
      {"smiles": "O=C(N1CCCCC1Cc1ccccc1)n1cc(-c2ccc(-c3ccc(OC(F)(F)F)cc3)cc2)nn1", "note": "(centres undefined)", "inhibition": "0%"},
      {"smiles": "O=C(N1CCCCC1Cc1ccccc1)n1cc(-c2ccc(Br)cc2)nn1", "note": "(centres undefined)", "inhibition": "50% (active)"},
      {"smiles": "CC(C)CN(CCc1ccccc1)C(=O)n1cc(-c2ccc(OC(F)(F)F)cc2)nn1", "inhibition": "80% (active)"},
      {"smiles": "O=C(N1CCCCC1Cc1ccccc1)n1cc(-c2ccc(-c3ccc(C(F)(F)F)cc3)cc2)nn1", "note": "(centres undefined)", "inhibition": "0%"},
      {"smiles": "O=C(N1CCCCC1Cc1ccccc1)n1cc(-c2ccc(-c3ccc4c(c3)OCO4)cc2)nn1", "note": "(centres undefined)", "inhibition": "0%"},
      {"smiles": "O=C(N1CCCCC1Cc1ccccc1)n1cc(-c2ccc(-c3ccccc3C(F)(F)F)cc2)nn1", "note": "(centres undefined)", "inhibition": "0%"},
      {"smiles": "O=C(N1CCCCC1Cc1ccccc1)n1cc(-c2ccc(-c3cccc(CO)c3)cc2)nn1", "note": "(centres undefined)", "inhibition": "10%"},
      {"smiles": "O=C(N1CCCCC1Cc1ccccc1)n1cc(-c2ccc(-c3cccc(C(F)(F)F)c3)cc2)nn1", "note": "(centres undefined)", "inhibition": "0%"}
    ]}
  ]
}
